# This is a sample that favours compounds with a hit; in the whole collection about 1.2% have one here.
# Sa ugtP lethal – growth inhibition of ugtP-null S. aureus, primary screen, RN4220 ugtP deletion, OD600; 16 h; growth inhibition, % (no concentration beside the values); hit rate 0.54% among 330,000; AID 1259309, 2017; in the data active = growth inhibition above about 68%;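 also: plate controls were untreated wells for no effect and antibiotic for full effect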
# PfHsp40 yeast – rescue of yeast from PfHsp40 toxicity, primary screen, S. cerevisiae, ATP luminescence; S. cerevisiae expressing PfHsp40, growth rescue; growth rescue, % at 12.5 µM; hit rate 0.68% among 340,000; in the data active = growth rescue above about 28%, passing the limit was not always enough;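 also: yeast W303a lacking pdr1 and pdr3 grown in galactose medium; growth measured after three days at 30 °C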
# PrP UTR inh – inhibition of PrP 5' UTR reporter expression | cell-based PrP 5' UTR mRNA reporter, plate reader | inhibition, % (concentration not given with the values) | hit rate 0.35% among 340,000 | AID 488862, 2010; in the data active = inhibition above about 52%; also: 0 = median of the neutral control wells
# TcdB inh – TcdB glycohydrolase inhibitors, primary screen, biochemical, single point, plate reader | hit rate 0.24% among 350,000 | AID 652162, 2013 | TcdB glycohydrolase enzymatic assay | inhibition, % at 9.99 µM | Toxin B (Clostridioides difficile), P18177; in the data active = inhibition above about 10%
# Target sequence (P18177 whole entry, looked up): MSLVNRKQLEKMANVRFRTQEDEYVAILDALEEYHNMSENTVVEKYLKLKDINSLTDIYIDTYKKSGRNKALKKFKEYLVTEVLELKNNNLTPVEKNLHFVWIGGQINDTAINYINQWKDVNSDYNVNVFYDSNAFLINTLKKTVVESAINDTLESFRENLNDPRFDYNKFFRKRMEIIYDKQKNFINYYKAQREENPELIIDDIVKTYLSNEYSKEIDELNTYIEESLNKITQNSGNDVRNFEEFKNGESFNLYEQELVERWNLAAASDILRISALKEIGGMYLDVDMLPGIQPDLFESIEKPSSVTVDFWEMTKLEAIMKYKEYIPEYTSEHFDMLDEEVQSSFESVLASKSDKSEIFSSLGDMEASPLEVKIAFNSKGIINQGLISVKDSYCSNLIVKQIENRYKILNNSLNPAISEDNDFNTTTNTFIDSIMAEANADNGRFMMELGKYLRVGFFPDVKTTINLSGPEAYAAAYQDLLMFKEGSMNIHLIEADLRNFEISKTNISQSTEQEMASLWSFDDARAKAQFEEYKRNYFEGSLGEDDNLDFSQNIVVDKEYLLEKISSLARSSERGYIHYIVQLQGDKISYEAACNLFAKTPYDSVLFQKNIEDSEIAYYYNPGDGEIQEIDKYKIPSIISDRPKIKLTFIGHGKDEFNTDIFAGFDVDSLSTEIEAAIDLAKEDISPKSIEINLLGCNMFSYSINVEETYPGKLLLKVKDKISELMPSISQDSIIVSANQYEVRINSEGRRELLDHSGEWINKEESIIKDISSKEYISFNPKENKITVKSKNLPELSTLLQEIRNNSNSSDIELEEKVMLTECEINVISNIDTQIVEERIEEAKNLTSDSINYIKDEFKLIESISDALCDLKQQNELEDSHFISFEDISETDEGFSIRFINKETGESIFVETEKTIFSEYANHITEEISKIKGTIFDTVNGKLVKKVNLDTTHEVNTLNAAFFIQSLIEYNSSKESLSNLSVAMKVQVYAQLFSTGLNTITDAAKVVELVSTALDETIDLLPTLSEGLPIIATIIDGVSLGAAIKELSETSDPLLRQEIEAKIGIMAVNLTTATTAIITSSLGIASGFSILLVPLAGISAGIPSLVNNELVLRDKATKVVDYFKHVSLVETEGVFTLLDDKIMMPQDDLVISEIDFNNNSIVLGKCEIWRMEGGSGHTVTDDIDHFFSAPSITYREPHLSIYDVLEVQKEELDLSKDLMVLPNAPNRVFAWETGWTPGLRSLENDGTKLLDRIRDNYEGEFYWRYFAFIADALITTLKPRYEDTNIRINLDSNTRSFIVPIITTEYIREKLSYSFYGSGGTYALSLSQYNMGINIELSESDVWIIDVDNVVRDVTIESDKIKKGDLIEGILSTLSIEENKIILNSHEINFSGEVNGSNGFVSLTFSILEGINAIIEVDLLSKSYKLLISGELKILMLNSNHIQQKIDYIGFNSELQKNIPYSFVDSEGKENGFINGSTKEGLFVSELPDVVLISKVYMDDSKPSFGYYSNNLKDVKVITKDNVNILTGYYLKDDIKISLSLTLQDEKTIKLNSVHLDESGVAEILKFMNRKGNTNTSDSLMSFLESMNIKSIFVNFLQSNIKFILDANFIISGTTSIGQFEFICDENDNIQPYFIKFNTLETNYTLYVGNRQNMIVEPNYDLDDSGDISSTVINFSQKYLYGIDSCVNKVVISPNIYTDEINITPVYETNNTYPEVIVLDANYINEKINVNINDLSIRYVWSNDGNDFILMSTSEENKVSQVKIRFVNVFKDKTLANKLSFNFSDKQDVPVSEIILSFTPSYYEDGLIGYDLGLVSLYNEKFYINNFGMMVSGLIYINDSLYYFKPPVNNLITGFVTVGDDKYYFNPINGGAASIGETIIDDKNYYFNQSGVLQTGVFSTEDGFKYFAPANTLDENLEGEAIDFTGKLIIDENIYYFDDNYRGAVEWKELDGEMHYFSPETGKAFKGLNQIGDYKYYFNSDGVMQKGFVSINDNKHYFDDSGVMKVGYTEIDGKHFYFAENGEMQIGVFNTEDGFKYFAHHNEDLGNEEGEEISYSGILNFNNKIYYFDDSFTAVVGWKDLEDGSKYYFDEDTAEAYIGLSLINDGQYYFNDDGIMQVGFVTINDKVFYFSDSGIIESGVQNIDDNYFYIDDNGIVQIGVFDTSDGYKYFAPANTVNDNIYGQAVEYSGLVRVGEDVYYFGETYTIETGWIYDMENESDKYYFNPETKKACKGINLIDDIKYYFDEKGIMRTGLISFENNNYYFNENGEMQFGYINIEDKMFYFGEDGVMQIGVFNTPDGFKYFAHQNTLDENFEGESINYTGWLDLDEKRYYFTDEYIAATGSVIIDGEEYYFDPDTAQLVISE
# RN4220 kill – growth inhibition of S. aureus RN4220, primary screen, OD600. 16 h. inhibition, % (test concentration not listed). hit rate 0.33% among 330,000. AID 1259311, 2017; in the data active = inhibition above about 85%;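 also: plate controls were untreated cells for no effect and reference antibiotic for full effect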
# Active calls of the source: *; ? = inconclusive; . = no result given.
SMILES,Sa ugtP lethal,PfHsp40 yeast,PrP UTR inh,TcdB inh,RN4220 kill
O=C(NC(=S)NNC(=O)c1cccs1)c1ccccc1,14,19,-4,-2,32
C=CCn1c(=O)c(C(=O)Nc2ccc(C)cn2)c(O)c2ccccc21,100*,1,-30,1,96*
N#CC(=NNc1cccc([N+](=O)[O-])c1)C(=O)c1ccc(Br)cc1,89*,.,.,.,94*
NNC(=O)c1ccc2nc(-c3ccc(Br)cc3)cn2c1,.,71*,-49,-3,.
Cc1ccc(Nc2cc(C)nn2-c2nc(C)cc(C)n2)cc1,-9,?,-11,.,7
COc1ccc2c3c([nH]c2c1)[C@H](CO)N(C(=O)C1CCC1)CC31CN(C)C1,.,.,.,-1,.
N=C1/C(=C/c2cccn2-c2ccc([N+](=O)[O-])cc2)C(=O)N=C2SC=CN12,-9,-1,-25,0,1
O=C(Nc1nc2ccccc2[nH]1)c1ccc([N+](=O)[O-])cc1,-16,0,-25,0,2
CCCC1CC(C(=O)NC(C(C)O)C2OC(SC)C(O)C(O)C2O)N(C)C1 (stereo not drawn),99*,.,.,.,100*
CC(C)c1ccc2c(c1)C1(NN=C(c3ccccc3)S1)C(=O)N2 (stereo not drawn),98*,41*,24,.,94*
CCn1c(O)c(C=Nc2ccc(N3CCOCC3)cc2)c(=O)n(CC)c1=S,4,5,2,.,5
CCOC(=O)c1cccc(NC(=O)Nc2ccc(OCC)cc2)c1,-4,-1,-8,-3,2
Cc1cc(Nc2cccc(Cl)c2)nc(-c2ccccc2O)n1,24,1,-14,1,-14
Cc1c(C(=O)N(Cc2ccco2)Cc2cccs2)oc2ccccc12,17,-1,-21,-1,10
FC(F)(F)c1cccc(N2CCN(C(=S)NC3CCCCC3)CC2)c1,-27,37*,-17,.,-2
O=C(NN=Cc1ccc(COc2ccc(Br)cc2)o1)c1ccc2c(c1)OCO2,-10,.,.,.,2
CC1(C)C2CCC1(C)C(OCC[N+](C)(C)CC(=O)OC1CCCCC1)C2 (stereo not drawn),100*,0,-8,2,77
COc1ccc([N+](=O)[O-])cc1NC(=S)Nc1ccccc1,-3,0,-13,.,7
COc1ccc(/C=C2/SC(=S)N(CCCC(=O)Nc3ccccc3C(=O)O)C2=O)cc1,30,0,18,1,35
CNC[C@H]1OCCCC[C@H](C)Oc2ccc(NC(=O)c3ccccc3)cc2C(=O)N([C@H](C)CO)C[C@@H]1C,.,.,.,-2,.
COc1ccc(OC)c(-c2cc(C3CCN(c4cc(Cl)nc(N)n4)CC3)[nH]n2)c1,-10,0,3,.,2
CC(=O)n1nc2nc(C)cc(C)c2c1N,17,2,-13,.,-1
COc1cc(/C=C/C(=O)Nc2ccc(OC)c(S(=O)(=O)N3CCOCC3)c2)ccc1OC(F)F,87*,1,-23,0,-12
CC(C)(C)c1cnnn1-c1ccc(C(=O)CCl)cc1,98*,0,-23,.,96*
O=C(/C=C/c1ccccc1)NC(NC(=S)Nc1cccc(Cl)c1)C(Cl)(Cl)Cl (stereo not drawn),45,-2,79*,.,50
SMILES,Sa ugtP lethal,PfHsp40 yeast,PrP UTR inh,TcdB inh,RN4220 kill
COc1cccc(C(=O)Nc2nc(-c3ccccc3)c(-c3ccccc3)o2)c1,16,4,-14,1,40
Cc1c(CNC(=O)c2c([N+](=O)[O-])cnn2C)cnn1C,4,0,-11,24*,1
COc1ccc([N+](=O)[O-])cc1NC(=O)Nc1ccccc1,83*,-1,-3,.,95*
CCC(=O)N1[C@@H]2c3ccc(-c4ccccc4F)c(=O)n3C[C@@H]2[C@@H](CO)[C@@H]1C(=O)NCCCN(C)C,.,.,.,0,.
CCC(=O)NC(c1cc(Cl)c2cccnc2c1O)C1CC1 (stereo not drawn),16,9,-1,-3,-6
C[C@@H]1CCCCO[C@H](CN(C)C(=O)C2CCCCC2)[C@@H](C)CN([C@@H](C)CO)C(=O)c2cc(NC(=O)Nc3ccc(C(F)(F)F)cc3)ccc2O1,.,.,.,0,.
N#CC1(c2ccccc2)CCCN1C(=O)c1ccccc1Br (stereo not drawn),-5,1,3,.,0
O=C(Nc1ncccc1O)c1cccc(S(=O)(=O)N2CCCc3ccccc32)c1,1,62*,-2,0,13
Nc1cc(=O)[nH]c(SCC(=O)Nc2ccccc2Sc2ccc(Cl)cc2)n1,10,0,-7,10*,6
COc1ccc(C2CC(=O)C=C(C=CCc3ccccc3)C2)cc1 (stereo not drawn),12,.,.,.,4
C=CCn1c(SC(F)F)nc2scc(-c3ccco3)c2c1=O,95*,-2,-9,-2,7
O=S(=O)(Nc1ccccc1)c1ccc(Oc2ncc(C(F)(F)F)cc2Cl)cc1,4,282*,-4,.,-7
CCOCCCn1c(=O)c2ccccc2n2c(=S)[nH]nc12,0,0,-9,25*,4
CC(=O)Nc1ccc(S(=O)(=O)c2ccc([N+](=O)[O-])cc2)cc1,72,-1,-9,0,97*
N#C/C(=C\c1cccc(O)c1)C(=O)N1CCCCC1,-3,-1,-4,0,4
O=c1c(OC2OC(CO)C(O)C(O)C2O)c(-c2ccc(O)c(O)c2)oc2cc(O)cc(O)c12 (stereo not drawn),-4,0,-2,14*,-3
Cc1cccc(S(=O)(=O)N(C)C[C@H]2OCc3ccccc3-c3ccccc3C(=O)N([C@@H](C)CO)C[C@@H]2C)c1,.,.,.,0,.
O=C1c2ccccc2NC(c2ccc(-c3ccccc3F)o2)N1O (stereo not drawn),-32,120*,-35,-1,8
COc1ccc(N2CCN(C(=O)c3cc(-c4cc(OC)ccc4OC)nc4ccccc34)CC2)cc1,2,1,17,0,-4
O=C1CN(N=Cc2ccc([N+](=O)[O-])o2)C(=O)N1,16,.,.,.,11
N=C1CCCN1CC(=O)c1ccc(Br)cc1,3,46*,-11,.,1
COc1cc(-c2c(-c3ccc4c(c3)OCO4)noc2-c2ccsc2)ccc1F,87*,?,-19,-1,-6
CCOC(=O)Cc1csc(NC(=O)c2c(O)c3ccccc3n(CC(C)C)c2=O)n1,98*,0,-11,-1,97*
O=C(C1=C(c2ccccc2)C(=O)c2ccccc2C1=O)c1ccccc1,96*,2,-18,1,97*
COc1cc2oc3ccc(C#Cc4ccc(N)cc4)cc3c(=O)c2cc1OC,13,-2,-19,1,1
SMILES,Sa ugtP lethal,PfHsp40 yeast,PrP UTR inh,TcdB inh,RN4220 kill
O=C(Nc1cc(-c2ccccc2)[nH]n1)c1ccccc1F,-2,.,.,3,1
Oc1ccccc1-c1nnc(SCCN2CCOCC2)n1Cc1ccccc1,-4,249*,4,.,15
O=C(NC1CC1)c1cccc(Oc2ccccc2)c1,11,77*,-36,1,5
O=C(CSc1ccccc1)Nc1cc(S(=O)(=O)N2CCOCC2)ccc1N1CCOCC1,3,59*,-26,12*,4
COc1ccccc1Nc1cc(C(=O)NCCCN2CCOCC2)c2ccccc2n1,-5,68*,-27,0,5
Cc1cccc(-n2c(SCC(N)=O)nc3c(c2=O)C2(CCCC2)Cc2ccccc2-3)c1,74,4,-5,.,-1
